NOMO-1 viab = STK33 inhibitor candidate reducing NOMO-1 cell viability; inhibition, % (concentration not given with the values); NOMO-1 AML viability, CellTiter-Glo luminescence, 72 h; 37,000 compounds, 7.5% hits; in the data active means inhibition above about 80%
ROS inducer = cancer cell ROS induction. U2OS ROS induction, H2DCF-DA fluorescence. ROS induction (% of piperlongumine), % at 10 µM. 46,000 compounds, 2% hits. AID 624156; in the data active means ROS induction above about 79%, passing the limit was not always enough;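 further: 0% = DMSO vehicle median and 100% = reference compound median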
The depositor's hits bear a star; . = no result given. Shown is part of a subset that was picked to be rich in hits.

SMILES | NOMO-1 viab | ROS inducer
COc1ccc(NC(=O)Nc2cccc3c2O[C@H](CN(C)S(C)(=O)=O)[C@H](C)CN([C@@H](C)CO)C3=O)cc1 | -13.4 | -6.5
C[C@@H]1O[C@@H](O[C@@H]2[C@@H](O)[C@H](O[C@@H]3[C@@H](O)[C@H](C)O[C@@H](O[C@H]4[C@H](O[C@H]5CC[C@@]6(C)C(CC[C@]7(C)C6CC=C6[C@@H]8CC(C)(C)CC[C@]8(C(=O)O)CC[C@]67C)[C@]5(C)CO)OC[C@H](O)[C@@H]4O)[C@@H]3O)O[C@H](CO)[C@H]2O[C@@H]2O[C@H](CO)[C@@H](O[C@@H]3OC[C@@H](O)[C@H](O)[C@H]3O)[C@H](O)[C@H]2O)[C@H](O)[C@H](O)[C@H]1O (stereo partly drawn) | 114.2* | -26.9
Cn1c(C(C#N)C(=O)c2ccccc2I)nc2ccccc21 (stereo not drawn) | 44.6 | 6.6
COc1ccc(CN(C)C[C@H]2Oc3c(NC(=O)Nc4ccc5c(c4)OCO5)cccc3C(=O)N([C@H](C)CO)C[C@@H]2C)cc1 | 34.5 | 6.6
CC1(C)C=CC(=O)[C@@]2(C)C1CC(=O)[C@]1(C)C2CC[C@@]2(C)[C@H](c3ccoc3)OC(=O)C3OC321 (stereo partly drawn) | 31.5 | 10.2
COc1ccc(/C=C/C(=O)OC2CCCCC2)cc1 | 95.2* | 28.2
Cc1noc(C)c1NC(=O)N(C)C[C@@H]1Oc2ccc(NS(=O)(=O)c3c(C)noc3C)cc2C(=O)N([C@H](C)CO)C[C@@H]1C | -19.7 | -4.3
O=[N+]([O-])c1ccc(NCCNS(=O)(=O)c2ccc(Br)cc2)cc1 | 6.9 | -2.3
COc1ccc(CN(C)C[C@H]2OCCCC[C@@H](C)Oc3ccc(NC(=O)Nc4ccc(F)cc4)cc3C(=O)N([C@H](C)CO)C[C@@H]2C)cc1 | 42.8 | 34.7
COC(=O)c1ccccc1NC(=O)CN(c1ccc(F)c(Cl)c1)S(C)(=O)=O | -2.5 | -11.8
CCOc1ccc2c(c1)[nH]c(=S)n2C | . | -0.6
C[C@H](CO)N1C[C@H](C)[C@H](CN(C)C(=O)NC2CCCCC2)Oc2c(NS(=O)(=O)c3ccccc3)cccc2C1=O | 3.5 | 0.2
C=C1C(=O)O[C@@H]2/C=C(/CO)CC/C=C(/C=O)C[C@@H](O)[C@@H]12 | 108.6* | 44.5
O=C(Oc1ccccc1N1CCOCC1)c1cccnc1Sc1ccc(Cl)cc1 | . | -15.6
C=CCN(CC=C)c1nc(-c2ccccc2)nc2ccccc12 | . | 45.9
CN1CCN(CCCn2nnc3c(=O)oc4ccccc4c32)CC1 | 1.9 | .
COc1c(C)cccc1C(=O)N1CCN(c2ccc([N+](=O)[O-])c(NCc3ccco3)c2)CC1 | 17.8 | 30.2
C[C@@H]1CN([C@H](C)CO)C(=O)c2cccc(NC(=O)c3ccncc3)c2O[C@@H]1CN(C)S(=O)(=O)c1ccc(F)cc1 | 9.8 | 1.6
Cc1ccc(S(=O)(=O)Nc2ccc3c(c2)C(=O)N([C@@H](C)CO)C[C@@H](C)[C@@H](CN(C)Cc2ccc(C(F)(F)F)cc2)O3)cc1 | 97.7* | 5.0
C[C@@H]1CN([C@@H](C)CO)C(=O)c2cccc(NC(=O)c3nc4ccccc4s3)c2O[C@@H]1CN(C)CC1CCCCC1 | 116.7* | 14.4
COc1cccc(-c2ncc(-c3ccccc3)o2)c1 | 25.7 | 84.7*
C[C@@H]1CN([C@H](C)CO)C(=O)c2cccc(NC(=O)Nc3ccccc3)c2O[C@@H]1CN(C)Cc1ccc(Oc2ccccc2)cc1 | 31.7 | 13.2
Clc1cccc(Nc2nnc(Cc3cccnc3)c3ccccc23)c1 | . | -3.2
COC(=O)c1cc(NC(=O)CN(c2ccc(F)c(Cl)c2)S(C)(=O)=O)ccc1Cl | 95.8* | .
COc1ccc(S(=O)(=O)N(C)C[C@H]2Oc3ccc(NS(C)(=O)=O)cc3CC(=O)N([C@H](C)CO)C[C@H]2C)cc1 | 4.7 | 9.9
SMILES | NOMO-1 viab | ROS inducer
CSC1=N/C(=C\c2ccccc2C)C(=O)S1 | 55.8 | -7.9
Cc1ccc(-n2sc3ccccc3c2=O)cc1 | 140.6* | -13.8
C[C@H]1CN([C@@H](C)CO)C(=O)c2cccc(NC(=O)Nc3ccc(C(F)(F)F)cc3)c2O[C@H]1CN(C)Cc1ccc(Oc2ccccc2)cc1 | 75.3 | 15.0
COc1ccccc1NC(=O)CNC(=O)c1ccccc1Cl | -2.5 | .
COc1ccc(CN(C)C[C@H]2Oc3ccc(NC(=O)Nc4ccc5c(c4)OCO5)cc3CC(=O)N([C@H](C)CO)C[C@H]2C)cc1 | 3.8 | -1.6
C[C@@H]1CN([C@H](C)CO)C(=O)c2cccc(NC(=O)c3nc4ccccc4s3)c2O[C@@H]1CN(C)CC1CCCCC1 | 32.5 | 15.3
C=C(C)C(=O)OC1CC(CO)CCC/C(CO)=C\C2OC(=O)C(=C)C21 (stereo not drawn) | . | 22.5
Oc1ccc(Cl)c2cccnc12 | 110.0* | -4.2
C/C=C(/C)C(=O)O[C@H]1[C@H](OC(=O)/C=C/c2ccccc2)[C@@]23C(CC1(C)C)[C@]1(CCC4[C@@]5(C)CC[C@H](O[C@@H]6O[C@H](C(=O)O)[C@@H](O)[C@H](O[C@@H]7O[C@H](CO)[C@H](O)[C@H](O)[C@H]7O[C@@H]7O[C@@H](C)[C@H](O)[C@@H](O)[C@H]7O[C@@H]7OC[C@](O)(CO)[C@H]7O)[C@H]6O[C@@H]6O[C@H](CO)[C@H](O)[C@H](O)[C@H]6O)C(C)(C)C5CC[C@@]4(C)[C@]1(C)C[C@H]2O)O[C@H]3O (stereo partly drawn) | 120.3* | -47.9
C[C@H](CO)N1C[C@H](C)[C@H](CN(C)S(=O)(=O)c2ccc3ccccc3c2)OCc2cn(nn2)CCCC1=O | . | 0.1
O=c1c2ccccc2nc(SCc2cccc3nsnc23)n1-c1ccccc1 | 53.0 | 4.7
